PubChem BioAssay (Tox21)
Several values for one entry are separate records, joined by “and”; a condition that tells them apart may be missing. Identical values can stand only once. Records with an inconclusive call do not appear. A call without a number means that no potency is given here. The source holds several records for some structures; these can differ, active in one and inactive in another. Activity calls are given as the source filed them. Unless noted, calls follow the shape of the dose curve; as a rule, active = well fitted curve in the direction sought with a large enough effect in the repeat runs; inconclusive = weak or mixed curves; inactive = no such curve, though single readings can be large; an effect the other way counts as inactive or inconclusive.

How the values were obtained:
[1] = qHTS assay to identify small molecule antagonists of the glucocorticoid receptor (GR) signaling pathway - cell viability counter screen (AID 720693); also: nearly all actives have a fitted effect of over 55% in size
[2] = qHTS assay for identifying genotoxic compounds that show differential cytotoxicity against isogenic chicken DT40 cell lines with known DNA damage response pathways - Rev3 mutant cell line (AID 743014); also: nearly all actives have a fitted effect of over 55% in size; also: potency is read from the fitted curve at half-maximal effect
[3] = qHTS assay for identifying genotoxic compounds that show differential cytotoxicity against isogenic chicken DT40 cell lines with known DNA damage response pathways - Rad54/Ku70 mutant cell line (AID 743015); also: nearly all actives have a fitted effect of over 60% in size; also: potency is read from the fitted curve at half-maximal effect
[4] = qHTS assay to identify small molecule antagonists of the androgen receptor (AR) signaling pathway - cell viability counter screen (AID 743033; also: nearly all actives have a fitted effect of over 45% in size)
[5] = molecular target: Androgen receptor (Homo sapiens) (UniProt P10275); experiment: qHTS assay to identify small molecule antagonists of the androgen receptor (AR) signaling pathway (AID 743035; active = well fitted inhibition curve with a large enough effect in the signal ratio in the repeat runs, not every such curve was filed as active; the % refers to the signal ratio)
Sequence of Androgen receptor (Homo sapiens) (P10275 whole entry, looked up): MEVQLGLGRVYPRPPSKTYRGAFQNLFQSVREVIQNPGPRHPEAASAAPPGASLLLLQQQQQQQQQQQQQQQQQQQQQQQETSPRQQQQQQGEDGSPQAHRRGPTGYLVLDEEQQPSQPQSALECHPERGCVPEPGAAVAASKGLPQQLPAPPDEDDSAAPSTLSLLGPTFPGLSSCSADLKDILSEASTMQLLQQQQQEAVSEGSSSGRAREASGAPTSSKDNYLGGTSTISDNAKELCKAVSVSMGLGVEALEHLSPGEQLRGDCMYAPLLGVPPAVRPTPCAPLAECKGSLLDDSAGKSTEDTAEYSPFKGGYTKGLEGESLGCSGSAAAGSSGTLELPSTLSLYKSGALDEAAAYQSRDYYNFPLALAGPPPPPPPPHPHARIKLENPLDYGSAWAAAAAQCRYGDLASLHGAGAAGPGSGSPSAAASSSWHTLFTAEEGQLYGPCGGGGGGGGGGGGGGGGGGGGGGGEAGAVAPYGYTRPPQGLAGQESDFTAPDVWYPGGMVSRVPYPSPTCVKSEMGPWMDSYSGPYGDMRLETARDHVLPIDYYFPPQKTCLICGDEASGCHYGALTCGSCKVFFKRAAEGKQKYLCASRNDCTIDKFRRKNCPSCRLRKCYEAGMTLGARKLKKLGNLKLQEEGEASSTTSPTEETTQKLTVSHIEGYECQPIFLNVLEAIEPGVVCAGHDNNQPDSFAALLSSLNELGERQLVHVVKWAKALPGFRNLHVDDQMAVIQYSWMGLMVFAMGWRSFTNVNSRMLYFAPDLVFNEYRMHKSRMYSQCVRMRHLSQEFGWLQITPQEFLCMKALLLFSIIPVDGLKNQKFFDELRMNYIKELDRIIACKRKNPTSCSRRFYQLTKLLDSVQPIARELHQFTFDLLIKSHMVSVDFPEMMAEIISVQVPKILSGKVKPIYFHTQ
Method in brief: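 Quantitative HTS of the Tox21 10K library used HEK293 AR-UAS-bla cells stimulated with R1881 alongside compound for 16 h at 37C, followed by beta-lactamase FRET detection (LiveBLAzer B/G, 2 h, RT).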

[6] = molecular target: Androgen receptor (Homo sapiens) (UniProt P10275); experiment: qHTS assay to identify small molecule agonists of the androgen receptor (AR) signaling pathway using the MDA cell line (AID 743040; also: nearly all actives have a fitted effect of over 20% in size)
Method in brief: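 Stable MMTV-luciferase reporter in MDA-kb2 cells; note the promoter carries GR as well as AR response elements. 16 h compound treatment, 37C, 0% CO2; ONE-Glo luminescence endpoint.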

[7] = qHTS assay to identify small molecule antagonists of the androgen receptor (AR) signaling pathway using the MDA cell line - cell viability counter screen (AID 743041; also: nearly all actives have a fitted effect of over 45% in size)
Method in brief: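 Using the breast carcinoma line MDA-kb2 AR-luc, test chemicals were co-incubated with R1881 for 16 h; CellTiter-Fluor reagent, added at 15.5 h, provided a fluorescence measure of live cells.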

[8] = molecular target: Androgen receptor (Homo sapiens) (UniProt P10275); experiment: qHTS assay to identify small molecule antagonists of the androgen receptor (AR) signaling pathway using the MDA cell line (AID 743042; also: nearly all actives have a fitted effect of over 55% in size; also: potency is read from the fitted curve at half-maximal effect)
Method in brief: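 Antagonist mode: compounds plus R1881 agonist added to MDA-kb2 AR-luc cells, incubated 16 h at 37C. Luciferase reporter luminescence quantified, with multiplexed CellTiter-Fluor readout for cell viability.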

[9] = qHTS assay for identifying genotoxic compounds that show differential cytotoxicity against isogenic chicken DT40 cell lines with known DNA damage response pathways - wild type cell line (AID 743012); also: nearly all actives have a fitted effect of over 60% in size; also: potency is read from the fitted curve at half-maximal effect
Method in brief: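 Luminescent ATP viability signal (CellTiter-Glo, 30 min RT) recorded after wild type DT40 cells were incubated with compounds for 40 h at 37 C/5% CO2.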

[10] = molecular target: Androgen receptor (Homo sapiens) (UniProt P10275); experiment: qHTS assay to identify small molecule agonists of the androgen receptor (AR) signaling pathway (AID 743036; active = well fitted activation curve with a large enough effect in the signal ratio in the repeat runs, with a control signal flat, not every such curve was filed as active; the % refers to the signal ratio)
Method in brief: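 Activation was read as beta-lactamase FRET signal from LiveBLAzer B/G substrate, added for 2 h at room temperature. Before that, GeneBLAzer AR-UAS-bla GripTite (HEK293) cells had 16 h compound exposure at 37C.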

Row | Compound | outcome [1] | Potency [2] | Potency [3] | Potency [4] | outcome [5] | Potency [6] | Potency [7] | Potency [8] | Potency [9] | outcome [10]
1 | CC1(C)C(O)C(C)(C)C1O (stereo unspecified) | inactive | inactive | inactive | inactive | inactive | inactive | inactive | inactive |  | 
2 | NC(CSCC(=O)O)C(=O)O (stereo unspecified) | inactive | inactive | inactive | inactive |  |  | inactive |  |  | 
3 | O=C1OC(=O)C2CCCCC12 (stereo unspecified) | inactive | inactive | inactive | inactive |  |  | inactive |  |  | 
4 | CCCCC/C=C\CCC=O | inactive | inactive | inactive | inactive | inactive |  | inactive |  |  | 
5 | O=S(O)CO | inactive | inactive |  | inactive | inactive | inactive | inactive | inactive |  | 
6 | O=C1CCCCCCCCCCCN1 | inactive | inactive | inactive | inactive |  |  | inactive |  |  | 
7 | CCC(=O)OC(C)c1ccccc1 (stereo unspecified) | inactive | inactive | inactive | inactive |  |  | inactive |  |  | 
8 | O=c1n(CCO)c(=O)n(CCO)c(=O)n1CCO | inactive | inactive and 61.1 µM (active) | inactive | inactive |  |  | inactive |  |  | 
9 | CCCCCCCCCCCCN(CCCCCCCCCCCC)CCCCCCCCCCCC | inactive |  | inactive | inactive |  |  | inactive |  |  | 
10 | O=c1cc(-c2ccccc2)oc2ccccc12 |  | 48.6 µM (active) and 43.1 µM (active) | 56.9 µM (active) | inactive |  | inactive | inactive | inactive | 21.7 µM (active) | 
11 | CCOC(=O)c1cccc(N)c1 | inactive | inactive | inactive | inactive |  |  | inactive |  |  | 
12 | CC(C)(c1ccc(O)cc1)c1ccc(O)cc1 |  | 67.8 µM (active) and 50.4 µM (active) | 49.2 µM (active) | inactive |  | inactive | inactive | 59.2 µM (active) | 27.3 µM (active) | inactive
13 | O=C(O)c1ccccc1OP(=O)(O)O | inactive | inactive |  | inactive |  |  | inactive |  |  | 
14 | N[C@H](C(=O)O)c1ccc(O)cc1 | inactive | inactive | inactive | inactive |  |  | inactive |  |  | 
15 | CS(=O)(=O)O |  | inactive | inactive | inactive | inactive | inactive | inactive |  | inactive | inactive
16 | CCOC(=O)CC(C)=O | inactive | inactive | inactive | inactive |  |  | inactive |  |  | 
17 | CCN1CCC[C@H]1CNC(=O)c1c(O)c(Cl)cc(Cl)c1OC | inactive | inactive |  | inactive |  |  | inactive |  |  | 
18 | CCCN1CCCC[C@H]1C(=O)Nc1c(C)cccc1C | inactive | inactive | inactive | inactive |  |  | inactive |  |  | 
